Source: PubChem BioAssay AID1159580 (chemical genetic matrix, 2015)
Hit rate of the full screen: of about 5,500 compounds, about 2,000 (36%) were called active. Roughly 18% stayed inconclusive and do not appear here. Cut-off read from the data, not from the text of the source: active = normalized growth mostly below about 0.91 (no sharp cut-off); inconclusive = no clear call, values can overlap the other calls; inactive = mostly above about 0.92. The list shows a part of the results.

Experiment: chemical genetic growth profiling, strain panel (AID 1159580);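 note: tested at 20 µM; growth read once vehicle control cultures reached saturation at 30 °C; 1 = growth at the plate median or of vehicle wells; lower values mean less growth of the strain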
Settings: growth OD

Measured: normalized growth

O=C1O[C@@H](CO)[C@H](O)[C@@H](O)[C@@H]1O
inactive: S. cerevisiae deletion strains, locus YJR066W, strain TOR1, hits give low values 0.965 | S. cerevisiae deletion strains, locus YKL009W, strain mrt4, hits give low values 1.02 | S. cerevisiae deletion strains, locus YKL068W, hits give low values 0.999 | S. cerevisiae deletion strains, locus YKL085W, strain MDH1 (second series), hits give low values 0.998 | S. cerevisiae deletion strains, locus YKL085W, strain MDH1, hits give low values 0.998 | S. cerevisiae deletion strains, locus YKL160W, strain elf1, hits give low values 1.02 | S. cerevisiae deletion strains, locus YKL190W, strain CNB1, hits give low values 0.999 | S. cerevisiae deletion strains, locus YKR001C, strain vps1, hits give low values 0.985 | S. cerevisiae deletion strains, locus YKR026C, strain gcn3, hits give low values 1.01 | S. cerevisiae deletion strains, locus YKR091W, strain srl3, hits give low values 1.01 | S. cerevisiae deletion strains, locus YLL001W, strain dnm1, hits give low values 1.01 | S. cerevisiae deletion strains, locus YLL026W, hits give low values 1.02 | S. cerevisiae deletion strains, locus YLL041C, strain sdh2, hits give low values 1.02 | S. cerevisiae deletion strains, locus YLR027C, strain aat2, hits give low values 1.02 | S. cerevisiae deletion strains, locus YLR039C, strain RIC1, hits give low values 1.03 | S. cerevisiae deletion strains, locus YLR058C, strain SHM2, hits give low values 1.01 | S. cerevisiae deletion strains, locus YLR102C, strain apc9, hits give low values 1.01 | S. cerevisiae deletion strains, locus YLR113W, strain HOG1, hits give low values 0.963 | S. cerevisiae deletion strains, locus YLR221C, strain rsa3, hits give low values 1.01 | S. cerevisiae deletion strains, locus YLR258W, strain gsy2, hits give low values 1.04 | S. cerevisiae deletion strains, locus YLR262C, strain YPT6 (second series), hits give low values 1 | S. cerevisiae deletion strains, locus YLR262C, strain YPT6, hits give low values 1.08 | S. cerevisiae deletion strains, locus YLR268W, strain sec22, hits give low values 1.01 | S. cerevisiae deletion strains, locus YLR320W, strain mms22, hits give low values 1.02 | S. cerevisiae deletion strains, locus YLR330W, strain CHS5, hits give low values 1.01 | S. cerevisiae deletion strains, locus YLR342W, strain FKS1 (second series), hits give low values 1.04 | S. cerevisiae deletion strains, locus YLR342W, strain FKS1, hits give low values 1.03 | S. cerevisiae deletion strains, locus YLR357W, strain rsc2, hits give low values 1.01 | S. cerevisiae deletion strains, locus YLR370C, strain arc18, hits give low values 1.03 | S. cerevisiae deletion strains, locus YLR371W, strain rom2, hits give low values 1.01 | S. cerevisiae deletion strains, locus YLR384C, strain iki3, hits give low values 1.01 | S. cerevisiae deletion strains, locus YLR418C, strain cdc73, hits give low values 1.04 | S. cerevisiae deletion strains, locus YML016C, strain PPZ1, hits give low values 1.01 | S. cerevisiae deletion strains, locus YML032C, strain rad52, hits give low values 0.991 | S. cerevisiae deletion strains, locus YML120C, strain ndi1, hits give low values 1.01 | S. cerevisiae deletion strains, locus YML124C, strain tub3, hits give low values 1 | S. cerevisiae deletion strains, locus YMR058W, strain fet3, hits give low values 1.03 | S. cerevisiae deletion strains, locus YMR078C, strain ctf18, hits give low values 1 | S. cerevisiae deletion strains, locus YMR125W, strain sto1, hits give low values 1.02 | S. cerevisiae deletion strains, locus YMR129W, hits give low values 1.02 | S. cerevisiae deletion strains, locus YMR205C, strain PFK2, hits give low values 1.04 | S. cerevisiae deletion strains, locus YMR223W, strain ubp8, hits give low values 1.04 | S. cerevisiae deletion strains, locus YMR231W, strain pep5, hits give low values 1.02 | S. cerevisiae deletion strains, locus YMR307W, strain GAS1, hits give low values 1.05 | S. cerevisiae deletion strains, locus YNL067W, strain RPL9B, hits give low values 0.994 | S. cerevisiae deletion strains, locus YNL071W, strain lat1, hits give low values 1.02 | S. cerevisiae deletion strains, locus YNL128W, strain TEP1, hits give low values 1.02 | S. cerevisiae deletion strains, locus YNL183C, strain NPR1, hits give low values 0.944 | S. cerevisiae deletion strains, locus YNL209W, strain ssb2, hits give low values 1.03 | S. cerevisiae deletion strains, locus YNL233W, strain BNI4, hits give low values 1 | S. cerevisiae deletion strains, locus YNL248C, strain rpa49, hits give low values 1.06 | S. cerevisiae deletion strains, locus YNL250W, strain rad50, hits give low values 1.05 | S. cerevisiae deletion strains, locus YNL271C, strain bni1, hits give low values 0.993 | S. cerevisiae deletion strains, locus YNL298W, strain CLA4, hits give low values 1.01 | S. cerevisiae deletion strains, locus YNL307C, strain MCK1, hits give low values 1 | S. cerevisiae deletion strains, locus YNL322C, strain KRE1 (second series), hits give low values 1 | S. cerevisiae deletion strains, locus YNR049C, strain mso1, hits give low values 1.02 | S. cerevisiae deletion strains, locus YNR052C, strain pop2, hits give low values 1.01 | S. cerevisiae deletion strains, locus YOL006C, strain TOP1, hits give low values 0.992 | S. cerevisiae deletion strains, locus YOL012C, strain htz1 0.898 | S. cerevisiae deletion strains, locus YOL147C, strain pex11, hits give low values 1 | S. cerevisiae deletion strains, locus YOR001W, strain rrp6, hits give low values 1.01 | S. cerevisiae deletion strains, locus YOR061W, strain CKA2, hits give low values 1 | S. cerevisiae deletion strains, locus YOR069W, strain VPS5, hits give low values 1.01 | S. cerevisiae deletion strains, locus YOR070C, strain gyp1, hits give low values 1.03 | S. cerevisiae deletion strains, locus YOR080W, strain dia2, hits give low values 1.01 | S. cerevisiae deletion strains, locus YOR083W, strain WHI5, hits give low values 0.994 | S. cerevisiae deletion strains, locus YOR106W, strain vam3, hits give low values 1.01 | S. cerevisiae deletion strains, locus YOR136W, strain idh2, hits give low values 0.99 | S. cerevisiae deletion strains, locus YOR144C, strain elg1, hits give low values 1.01 | S. cerevisiae deletion strains, locus YOR184W, strain ser1, hits give low values 1 | S. cerevisiae deletion strains, locus YOR231W, strain MKK1, hits give low values 0.968 | S. cerevisiae deletion strains, locus YOR265W, strain rbl2, hits give low values 1.02 | S. cerevisiae deletion strains, locus YOR270C, strain vph1, hits give low values 1.06 | S. cerevisiae deletion strains, locus YOR290C, strain snf2, hits give low values 1.04 | S. cerevisiae deletion strains, locus YOR316C, strain cot1, hits give low values 1.01 | S. cerevisiae deletion strains, locus YPL051W, strain arl3, hits give low values 1 | S. cerevisiae deletion strains, locus YPL055C, strain LGE1, hits give low values 0.958 | S. cerevisiae deletion strains, locus YPL078C, strain atp4, hits give low values 1.03 | S. cerevisiae deletion strains, locus YPL106C, strain sse1, hits give low values 1.04 | S. cerevisiae deletion strains, locus YPL240C, strain hsp82, hits give low values 1.01 | S. cerevisiae deletion strains, locus YPL241C, strain CIN2, hits give low values 1 | S. cerevisiae deletion strains, locus YPL256C, strain CLN2, hits give low values 0.953 | S. cerevisiae deletion strains, locus YPR119W, strain clb2, hits give low values 1 | S. cerevisiae deletion strains, locus YPR141C, strain kar3, hits give low values 0.989 | S. cerevisiae deletion strains, locus YPR163C, strain tif3, hits give low values 1 | S. cerevisiae deletion strains, locus YPR167C, strain met16, hits give low values 1.01 | S. cerevisiae deletion strains, strain wtn01, hits give low values 0.997 | S. cerevisiae strains, strain wild type, hits give low values 1
